# An excerpt weighted towards active compounds, which were near 4.3% of everything screened.
# NR3A LBD binder = modulates the human NR3A ligand-binding domain. NR3A LBD differential scanning fluorimetry, Tm shift; 0% = protein alone, 100% = glycine-bound protein. Tm shift relative to glycine control, % at 25 µM. actives 2.5% (n = 340,000);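 active = melting temperature shift of at least 10% of the positive control shift, at one fixed dose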
# FAS-TE inh = blocks the thioesterase domain of human fatty acid synthase | P49327 | recombinant FAS-TE, OMFH fluorogenic substrate, fluorescence endpoint | inhibition, % at 15 µM | actives 0.67% (n = 360,000);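 active = compounds whose normalised, plate-corrected inhibition of enzyme fluorescence in the single-dose primary screen is 50% or more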;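 note: 0% = DMSO with enzyme and 100% = substrate without enzyme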
# Target sequence (P49327 whole entry, looked up, the tested form may be a part): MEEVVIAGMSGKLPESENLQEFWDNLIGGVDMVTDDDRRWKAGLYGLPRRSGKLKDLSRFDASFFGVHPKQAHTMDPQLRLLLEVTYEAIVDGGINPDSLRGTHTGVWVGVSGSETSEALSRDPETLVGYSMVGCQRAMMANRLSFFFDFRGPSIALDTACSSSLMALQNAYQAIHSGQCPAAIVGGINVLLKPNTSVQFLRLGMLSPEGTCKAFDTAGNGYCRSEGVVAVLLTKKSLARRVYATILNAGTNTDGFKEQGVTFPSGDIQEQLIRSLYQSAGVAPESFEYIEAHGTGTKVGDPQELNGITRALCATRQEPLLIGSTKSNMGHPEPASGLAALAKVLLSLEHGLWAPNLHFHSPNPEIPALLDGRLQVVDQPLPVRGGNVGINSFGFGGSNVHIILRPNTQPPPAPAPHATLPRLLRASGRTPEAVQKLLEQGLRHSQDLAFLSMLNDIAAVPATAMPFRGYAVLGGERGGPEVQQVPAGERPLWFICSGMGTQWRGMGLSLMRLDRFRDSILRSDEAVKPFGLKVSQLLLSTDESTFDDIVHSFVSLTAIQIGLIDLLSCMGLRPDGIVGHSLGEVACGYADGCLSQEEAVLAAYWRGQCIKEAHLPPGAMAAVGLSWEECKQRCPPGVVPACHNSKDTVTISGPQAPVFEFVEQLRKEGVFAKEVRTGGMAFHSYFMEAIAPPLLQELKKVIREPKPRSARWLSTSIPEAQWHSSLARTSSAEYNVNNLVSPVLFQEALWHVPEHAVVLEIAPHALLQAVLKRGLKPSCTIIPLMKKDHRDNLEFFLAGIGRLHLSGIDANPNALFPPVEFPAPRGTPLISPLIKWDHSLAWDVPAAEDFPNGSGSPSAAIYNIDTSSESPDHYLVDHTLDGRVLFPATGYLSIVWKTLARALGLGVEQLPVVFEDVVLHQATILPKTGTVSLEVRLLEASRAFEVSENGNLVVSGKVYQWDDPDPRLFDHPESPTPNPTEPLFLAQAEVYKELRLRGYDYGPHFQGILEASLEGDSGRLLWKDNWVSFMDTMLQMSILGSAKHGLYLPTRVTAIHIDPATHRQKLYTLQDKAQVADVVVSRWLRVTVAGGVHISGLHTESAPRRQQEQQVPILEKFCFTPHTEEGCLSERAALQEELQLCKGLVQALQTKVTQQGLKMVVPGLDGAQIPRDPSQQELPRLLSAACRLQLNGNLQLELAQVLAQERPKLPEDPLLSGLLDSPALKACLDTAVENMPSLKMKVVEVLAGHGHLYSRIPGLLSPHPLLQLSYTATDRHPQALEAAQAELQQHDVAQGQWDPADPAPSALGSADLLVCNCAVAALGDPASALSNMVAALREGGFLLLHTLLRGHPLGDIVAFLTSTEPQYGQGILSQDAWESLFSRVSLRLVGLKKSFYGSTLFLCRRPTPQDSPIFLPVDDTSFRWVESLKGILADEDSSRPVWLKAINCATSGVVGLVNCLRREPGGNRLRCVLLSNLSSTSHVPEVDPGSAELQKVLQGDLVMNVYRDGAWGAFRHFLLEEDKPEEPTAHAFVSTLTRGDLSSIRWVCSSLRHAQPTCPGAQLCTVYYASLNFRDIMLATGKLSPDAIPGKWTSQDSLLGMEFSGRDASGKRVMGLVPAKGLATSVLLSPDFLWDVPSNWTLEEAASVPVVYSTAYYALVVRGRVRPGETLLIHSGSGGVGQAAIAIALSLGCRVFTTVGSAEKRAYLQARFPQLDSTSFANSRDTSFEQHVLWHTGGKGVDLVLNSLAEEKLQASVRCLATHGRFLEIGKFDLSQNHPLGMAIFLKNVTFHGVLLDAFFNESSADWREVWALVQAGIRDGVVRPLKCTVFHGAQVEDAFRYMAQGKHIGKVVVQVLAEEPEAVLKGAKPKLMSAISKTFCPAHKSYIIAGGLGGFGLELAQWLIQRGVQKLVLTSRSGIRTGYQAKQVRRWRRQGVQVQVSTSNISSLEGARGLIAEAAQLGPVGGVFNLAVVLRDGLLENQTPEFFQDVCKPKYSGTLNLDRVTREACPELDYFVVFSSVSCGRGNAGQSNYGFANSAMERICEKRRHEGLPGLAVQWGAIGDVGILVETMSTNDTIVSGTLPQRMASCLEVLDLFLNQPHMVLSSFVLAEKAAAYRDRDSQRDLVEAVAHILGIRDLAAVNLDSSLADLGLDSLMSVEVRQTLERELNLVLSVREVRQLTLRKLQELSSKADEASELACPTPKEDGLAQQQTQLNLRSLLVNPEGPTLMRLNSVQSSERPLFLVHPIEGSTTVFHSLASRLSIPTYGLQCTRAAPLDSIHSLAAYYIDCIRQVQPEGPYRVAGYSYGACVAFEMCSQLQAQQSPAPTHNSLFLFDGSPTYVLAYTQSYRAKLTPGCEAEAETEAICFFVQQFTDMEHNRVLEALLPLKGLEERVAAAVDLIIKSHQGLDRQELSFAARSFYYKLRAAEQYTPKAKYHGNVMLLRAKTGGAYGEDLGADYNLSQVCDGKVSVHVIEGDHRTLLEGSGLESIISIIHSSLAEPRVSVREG
# NadD block = NadD (S. aureus) enzyme inhibition. purified NadD enzyme, colorimetric absorbance read-out. inhibition, % at 20 µM. actives 0.78% (n = 360,000); in the data active = inhibition above about 26%
# rCAG binder = binds r(CAG) RNA repeats; actives 1.3% (n = 370,000); inhibition, % at 3 µM; AID 651821; r(CAG) RNA repeat, TO-PRO-1 dye displacement fluorescence;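 active = inhibition above the plate cutoff, the mean of all test compounds on that plate plus 3 SD, cut at about 35% in these data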;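 note: 0% = DMSO alone and 100% = 100 µM mitoxantrone as full dye displacement; higher means more dye released from RNA so lower well fluorescence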
# * marks the source's active call; other numbers are inactive results; i = inactive; · = not tested or not shown.
SMILES,NR3A LBD binder,FAS-TE inh,NadD block,rCAG binder
COC(=O)C1=C(C)N(C)C(=NCC2CC2)NC1c1cccc(Cl)c1 (centres undefined),·,·,·,5.7
CCCOc1cccc(-c2nn(-c3ccccc3)cc2/C=C(\C#N)C(=O)NCCCn2ccnc2)c1,11.4*,-18.4,25.2,-2.1
O=C(CSc1nc(-c2ccc(Cl)cc2)cs1)Nc1cccc([N+](=O)[O-])c1,26.6*,48.5,-7.6,13.8
COc1cccc(NC(=O)Cc2ccccc2)c1,10.3*,-4.0,-11.7,0.1
CCOC(=O)C1=C(C)N(CCCCCC(=O)O)C(=O)NC1c1cccc([N+](=O)[O-])c1 (centres undefined),0.1,-1.0,-1.6,5.3
COc1ccc(OC)c(C(=O)c2ccc(C(=O)Nc3ccc4ccccc4c3)cc2)c1,5.0,25.5,-0.8,4.7
CC(C)Cc1ccc(CN2C(C)C(=O)N(Cc3cn(Cc4ccco4)nn3)CCS2(=O)=O)cc1 (centres undefined),·,-6.3,12.5,50.6*
COc1ccc(C2=Nn3c(nnc3C3CCCCC3)SC2)cc1,·,·,·,-1.8
Nc1nc(Nc2ccccc2F)nc(N2CCOCC2)c1[N+](=O)[O-],15.4*,-5.4,0.1,1.6
C#CCN1C[C@@]2(O)CC[C@@H](O)[C@@H](OC)[C@@H]2[C@@]1(C)[C@H](O)CC=C(C)C,·,·,·,0.4
Cc1ccc(C)c(OCC(=O)N(C)CC(=O)Nc2ccc(Cl)c(C(F)(F)F)c2)c1,12.3*,28.5,-7.0,6.3
O=C(CN1C(=O)C(=O)N(Cc2ccccc2)C1=O)Nc1cc(Cl)cc(Cl)c1,26.5*,12.6,-11.8,20.1
C=CCC12C=C(OC)C(=O)C(C1=O)C(c1ccc(OC)cc1)C2C (centres undefined),·,·,·,1.5
Oc1cccc(/C=N/NC(=S)Nc2cccnc2)c1O,-0.7,-6.3,1.2,21.0
CCOC(=O)c1cnc2ccc(OCC)cc2c1NCc1ccccc1,15.4*,22.7,-0.2,-1.7
c1coc(CNC2CCCCCCC2)c1,10.6*,-4.8,-5.3,-2.3
CCOc1cccc(SCc2noc(C(=O)NCCOC)c2C(=O)O)c1,0.3,-13.8,-2.8,13.0
COc1cc(NC(=O)c2ccccc2)c(C)cc1NC(=O)CSc1nnc(-c2ccco2)n1Cc1ccco1,·,·,·,7.4
Cc1ccc(Cc2c(-c3ccc(C)cc3)nc3ccc(Cl)cn23)cc1,·,9.7,5.0,6.9
CCn1c(COc2ccccc2)nnc1SCC(=O)Nc1ccc(S(=O)(=O)Nc2cc(C)nc(C)n2)cc1,·,·,·,23.3
C[C@@H]1CCCCO[C@H](CN(C)S(=O)(=O)c2cccs2)[C@@H](C)CN([C@H](C)CO)C(=O)c2cc(NC(=O)C3CCCCC3)ccc2O1,·,5.4,3.3,8.3
O=C(/C=C1\SC(=O)N(CC(=O)Nc2ccc(F)cc2)C1=O)Nc1ccc(Cl)cc1,27.2*,-4.4,9.4,3.3
COc1cccc(NC(=O)c2cccs2)c1,25.5*,-2.7,-7.9,-1.5
COc1cc(C(=O)Nc2ccc(-c3nnc(-c4ccco4)o3)cc2)cc(OC)c1OC,30.3*,9.7,-13.9,3.7
CC(C)C[C@@H](CNCC(=O)[C@H](Cc1c[nH]c2ccccc12)NC(=O)c1[nH]cnc1C(=O)N[C@@H](C)CN)NC(=O)c1nc[nH]c1C(=O)N[C@@H](CC(=O)O)C(=O)O,3.0,-7.3,13.5,25.7
SMILES,NR3A LBD binder,FAS-TE inh,NadD block,rCAG binder
CCc1c(C)sc(NC(=O)c2cc(C)on2)c1C#N,1.5,-5.5,-4.3,1.8
O=C(Nc1ccc(Oc2cccnc2)cc1)c1ccc([N+](=O)[O-])cc1,-2.5,2.1,4.9,-1.3
COc1cccc(OCC(C)CN2CCC(C(O)(c3ccccc3)c3ccccc3)CC2)c1 (centres undefined),·,·,·,12.5
COc1cc(NC(=O)COC(=O)/C=C/c2ccc(Cl)cc2Cl)cc(OC)c1,14.1*,14.4,-10.6,0.3
OC(CCN1CCCCC1)(c1ccccc1)C1CC2C=CC1C2 (centres undefined),·,·,·,2.2
Cc1ccc(C(=O)CC(=O)c2cc(Cl)ccc2O)cc1,10.6*,10.4,12.7,8.7
N#Cc1ccc(/C=C2\CC3(OC(=O)c4ccccc4)CCCN2C3)cc1 (centres undefined),·,·,·,2.2
COc1cc2c(=O)n(Cc3ccco3)c(=O)n(CC(=O)c3ccc(Br)cc3)c2cc1OC,13.6*,20.9,-2.4,-1.0
Cc1nc2n(c(=O)c1CCN1CCC(c3noc4cc(F)ccc34)CC1)CCCC2,10.4*,-1.0,-3.9,0.6
Cc1ccc(-n2c(SCc3ccc(Cl)c(Cl)c3)nnc2-c2ccc(C(C)(C)C)cc2)cc1,·,·,·,1.2
O=C(/C=C/c1ccccc1)NC(NC(=S)Nc1cccc(Cl)c1)C(Cl)(Cl)Cl (centres undefined),28.9*,4.4,10.8,10.8
CCN(CC)C1=CC2=CC(=C(C#N)C#N)CCC2CC1 (centres undefined),-3.3,-182.6,10.5,i
COc1ccc(-c2cc(C(=O)Nc3c(Cl)cc(Cl)cc3Cl)c3ccccc3n2)cc1OC,-11.8,6.9,10.0,2.6
O=C(c1ccc2c(c1)[nH]c(=S)n1c3ccccc3nc21)N1CCN(c2ncccn2)CC1,11.1*,3.7,17.9,5.9
COc1cc2c(c(OC)c1CC=C(C)C)C[C@H](c1ccc(O)cc1O)CO2,18.8*,26.8,4.8,17.7
Nc1ccc(C23CC4CC(CC(O)(C4)C2)C3)cc1,16.8*,1.0,-3.1,-1.5
O=c1cc2oc3cc(O)c(O)cc3c(-c3ccccc3O)c-2cc1O,-0.9,-2.0,45.7*,·
CCc1ccc(NC(=O)c2ccc(NC3=NC4CS(=O)(=O)CC4S3)cc2)cc1 (centres undefined),12.7*,2.0,3.8,10.1
COc1ccc(/C=C/C(=O)c2ccc(O)cc2)cc1,11.0*,-4.7,-4.3,3.0
COC1=C[C@H](C(=O)N[C@H]2CCCC[C@@H]2NC(C)=O)[C@H](C)[C@@H](c2ccccc2)CC1=O,·,·,·,6.7
CC(C#N)(Nc1ccc(Cl)cc1)c1cccnc1 (centres undefined),16.4*,-8.0,-3.9,-1.3
CCOC(=O)c1c(Nc2ccc(Cl)cc2)sc(/C=C2\C=Nc3ccccc32)c1O,-4.2,-9.5,32.7*,7.7
O=C(N/N=C/c1ccc(O)cc1O)C(=O)N/N=C/c1ccc(O)cc1O,36.2*,4.2,10.7,6.6
O=C(N[C@H](C(=O)N1CCC[C@H]1C(=O)NCCc1ccccc1Cl)c1ccccc1)c1ccc(Cl)c(Cl)c1,·,·,·,5.9
CCOC(=O)C1=C(N)n2c(s/c(=C\c3ccncc3)c2=O)=C(C(=O)OCC)C1c1ccncc1 (centres undefined),-2.2,-1.5,0.8,-2.0
SMILES,NR3A LBD binder,FAS-TE inh,NadD block,rCAG binder
Cc1ccc(C(=O)Nc2ccc(C(=O)/C=C/c3cccs3)cc2)cc1,14.7*,-3.4,-0.7,0.6
CC12CN(C(=O)c3ccc([N+](=O)[O-])cc3)CC(C)(CN(C(=O)c3ccc([N+](=O)[O-])cc3)C1)C2=O,0.2,·,·,-1.7
COc1cccc(OC(C)CCN2CCC(C(O)(c3ccccc3)c3ccccc3)CC2)c1 (centres undefined),·,·,·,2.7
CCOc1ccc(N/C=C/C(=O)c2ccc(OC)cc2)c([N+](=O)[O-])c1,19.8*,-19.8,3.2,1.7
Cc1cc([N+](=O)[O-])nn1CCCC(=O)Nc1cc(Oc2ccccc2)cc([N+](=O)[O-])c1,1.4,35.8,-6.3,3.1
Cc1ccc(NC(=O)c2cc(S(=O)(=O)NCCc3ccccc3)ccc2F)cc1Cl,23.9*,24.9,-10.3,4.2
